# Source: PubChem
# Shown are actives, neighbours in structure and some others; about 4.2% of the full set was active somewhere.
# PLK1 PBD inh = PLK1 (human) polo-box domain binding inhibition. Plk1 PBD binding of FITC phosphopeptide, fluorescence polarization. P53350. actives 2.8% (n = 360,000). Potency, µM, without a hit: max response, negative = inhibition, hits mostly inhibitors; note: series mostly up to about 57 µM; nearly all actives have a fitted effect of over 65% in size
# Target sequence (P53350 whole entry, looked up, the tested form may be a part): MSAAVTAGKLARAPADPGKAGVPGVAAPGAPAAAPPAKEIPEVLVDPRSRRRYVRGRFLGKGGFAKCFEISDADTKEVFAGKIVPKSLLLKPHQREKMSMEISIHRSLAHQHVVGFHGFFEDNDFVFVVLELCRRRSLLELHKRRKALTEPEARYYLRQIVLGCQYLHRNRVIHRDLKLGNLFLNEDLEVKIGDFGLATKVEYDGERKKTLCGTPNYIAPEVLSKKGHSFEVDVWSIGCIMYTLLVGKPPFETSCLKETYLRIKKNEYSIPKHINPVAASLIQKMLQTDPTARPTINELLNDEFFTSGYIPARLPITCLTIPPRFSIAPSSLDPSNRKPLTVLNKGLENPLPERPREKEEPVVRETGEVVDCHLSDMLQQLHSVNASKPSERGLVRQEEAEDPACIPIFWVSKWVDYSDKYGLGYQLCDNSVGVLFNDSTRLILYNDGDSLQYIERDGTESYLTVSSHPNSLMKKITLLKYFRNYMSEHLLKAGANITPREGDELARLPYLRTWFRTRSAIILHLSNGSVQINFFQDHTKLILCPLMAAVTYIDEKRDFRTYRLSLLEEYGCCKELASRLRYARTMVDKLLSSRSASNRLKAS
# Sfp inh = blocks B. subtilis Sfp PPTase activity; Biochemical Sfp PPTase activity, qHTS; Potency, µM, for inactives: largest response in the series, negative = inhibition, hits mostly inhibitors; actives 3.5% (n = 310,000);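 note: the enzyme is Sfp with the accession as filed and its product quenches rhodamine fluorescence; 0% = enzyme reaction without inhibitor and -100% = no enzyme wells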
#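 Compounds were incubated with enzyme (final 15 nM) for 15 min at room temperature before substrate addition started the reaction. Fluorescence at 525 nm excitation, 598 nm emission was recorded immediately and after 30 minutes.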
# 12-LOX inh = ALOX12 (human) lipoxygenase inhibition; P18054; Potency, µM (top dose mostly 108 µM), for the others: at the highest dose activity change, negative = inhibition, most hits filed as inhibitors; purified 12hLO, xylenol orange hydroperoxide absorbance; actives 1.1% (n = 580,000)
#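 Hydroperoxide product was detected by ferrous iron/xylenol orange as the 573 to 405 nm absorbance ratio. Arachidonic acid at 40 uM (final) was turned over for 30 min at room temperature by 150 nM human 12hLO, pH 7.0 Hepes buffer, after 15 min compound preincubation.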
# VDR inh = blocks the human vitamin D receptor; actives 0.93% (n = 400,000); VDR-SRC2-3 peptide fluorescence polarization, 2 h; P11473; Potency, µM, for inactives: max response, negative = inhibition, hits mostly inhibitors
#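 Signal is fluorescence polarization, reporting how far test compounds block the interaction of VDR with the SRC2-3 coregulator peptide after a 2 h room-temperature incubation.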
# An asterisk follows results filed as active; u = inconclusive; x = not tested or not shown; [ ] = another dose, or the depositor's remark. Calls come from the whole dose curve; as a rule, active = well fitted curve in the direction sought with a large enough effect; inconclusive = small, poorly fitted or top-dose-only effect, or another doubt; inactive = no such curve, though single readings can be large; an effect the other way counts as inactive or inconclusive. Unless noted, % is set by controls: 0 for no effect and ±100 for the full control effect; potency is the fitted concentration of half-maximal effect.
SMILES,PLK1 PBD inh,Sfp inh,12-LOX inh,VDR inh
CC(C)OC(=O)CN1C(=O)S/C(=C/c2ccc(N3CCCCC3)o2)C1=O,33%,8.9µM*,u,-84%
O=C(CSc1ccc([N+](=O)[O-])cc1)NNC(=O)c1ccccc1F,9.5µM*,1%,-9%,-11%
CC1CCc2ccccc2N1C(=O)c1cccs1 (stereo not given),21µM*,19%,2%,u
O=C(NCC1CCCO1)C1CCN(C2CCN(C(=O)CC3CCCC3)CC2)CC1 (stereo not given),-8%,2%,17%,7%
COc1ccc(CNC(=O)CCNC(=O)N2CCn3c2nc2ccccc23)cc1,24µM*,0%,u,-20%
COC(=O)c1cc(-c2ccco2)nc2c(Cl)cccc12,x,x,22µM*,x
CC1=NN(c2ccccc2)C(=O)C1N=Nc1ccccc1 (stereo not given),-2%,18%,1%,-8%
CCCCCc1cc(=O)oc2c(C(CCN3CCCC(C)C3)c3ccc(N(C)C)cc3)c(OC)cc(OC)c12 (stereo not given),1%,56µM*,x,-2%
O=C(Nc1nc2ccccc2s1)C1c2ccccc2Oc2ccccc21,8%,4%,-20%,-11%
CNc1ccn(C2CCCO2)c(=O)n1 (stereo not given),-6%,10%,-8%,-3%
O=C(CNC(=O)[C@@H]1Cc2ccccc2CN1)NC1CCCC1,-2%,9%,-8%,1%
Cc1ccc(C(=O)c2ccccc2)cc1C,x,x,15%,x
CCOC(=O)c1ccc([N+](=O)[O-])cc1NC(C)=O,-5%,9%,-10%,-15%
COc1cccc(C(=O)N2CCN(Cc3cn[nH]c3-c3ccc(F)cc3F)CC2)c1,30µM*,14%,-25%,u
COc1cc(/C=C(\C#N)C(=O)N2CCOCC2)cc(Br)c1O,21µM*,-8%,-15%,8%
O=C(O)c1cc(-c2cc(C(=O)O)c3ccccc3n2)nc2ccccc12,x,4%,x,x
C(=N\Nc1ccccn1)/c1c[nH]c2ccccc12,5%,u,-15%,-8%
CCc1ccc(CNC(=O)C2CCCCC(=O)N2)cc1 (stereo not given),x,x,21%,x
O=C(O)c1cc(-c2ccccn2)nc2ccc(Cl)cc12,x,x,-9%,x
N/C(=N\OC(=O)COc1ccc2ccccc2c1Br)c1cccnc1,x,-15%,-15%,x
COC(=O)c1cc2c(ccn2-c2ccc(F)cc2)n1Cc1ccc(OC)cc1,4%,-3%,u,-2%
O=c1cc(CN2CCC(Cc3ccccc3)CC2)c2cc(O)c(-c3ccccc3)cc2o1,x,x,-15%,x
COc1ccc(/C=C/C(=O)c2ccc(-c3ccccc3)cc2)cc1,x,x,-6%,x
CCOc1ccc(C2C(C#N)=C(N)SC(N)=C2C#N)cc1OC,x,50µM*,x,x
Cc1nn(-c2ccc(C(C)C)cc2)c(C)c1[C@@H]1C=C[C@@H](NC(=S)NC2CCCCC2)C1,x,x,40µM*,x
SMILES,PLK1 PBD inh,Sfp inh,12-LOX inh,VDR inh
CNC(=S)NCCc1cc2c(OC)ccc(OC)c2[nH]c1=O,19µM*,-7%,u,u
Cc1cc2c(NC(=O)CC(C)(C)CC(=O)O)cccc2nn1,-11%,-9%,12%,-13%
O=C(c1ccccc1)N1CCN(Cc2cccc(Oc3ccccc3)c2)CC1,24µM*,-14%,-23%,u
CCN(CC(=O)NCc1cccs1)C(=O)c1cc(=O)[nH]c2ccccc12,0%,x,15%,-3%
CNC(=O)N(O)C1N(/N=C/c2cc(Br)ccc2O)C(=S)SC1(C)C (stereo not given),-12%,79µM*,u,-17%
N#CC1=C(N)SC(N)=C(C#N)C1C1C=CCCC1 (stereo not given),-9%,40µM*,u,-17%
O=S(=O)(c1ccccc1)c1nc(Nc2cccc(O)c2)sc1Cl,u,-16%,35µM*,14%
Cc1nn(CC(O)COc2ccc3c(c2)CCC3)c(C)c1C (stereo not given),3.4µM*,24%,u,-12%
C=CCCCN(Cc1ccccc1)S(=O)(=O)c1ccccc1Br,-24%,13%,-39%,-2%
CCOC(=O)Cc1csc(N/C(=N/S(=O)(=O)c2ccc(Cl)cc2)c2ccccc2)n1,21µM*,12%,10%,u
c1ccc(-c2csc3nnc(SCc4ccc5c(c4)OCO5)n23)cc1,21µM*,21%,316%,79µM*
C/C(=N/Nc1ncc(Br)cn1)c1ccc(Br)cc1,4.7µM*,6%,3%,u
CCOC(=O)c1ccc(NC(=O)CCc2nc(-c3ccc(Cl)cc3)no2)cc1,1%,89µM*,0%,0%
O=S(=O)(Nc1ncccn1)c1ccccc1,24µM*,7%,u,u
CC(=O)N/N=C/c1cc(C(C)C)cc(/C=N/NC(C)=O)c1O,21µM*,3%,0%,-10%
O=C1CC(SCc2nc3ccccc3[nH]2)C(=O)N1c1cccc(F)c1 (stereo not given),-21%,u,-1%,1%
COc1ccccc1NC(=O)CSc1nc2sc(C)c(C)c2c(=O)n1C,-18%,u,-17%,10%
O=C(NC(=S)Nc1cccc(Cl)c1N1CCCCC1)c1ccc2c(c1)OCCO2,-4%,14%,16µM*,-5%
CCCc1nc(C)cc(N2CCC(NCCc3ccc(Cl)cc3)CC2)n1,x,x,8.9µM*,x
CC(NC(=O)CN1CCN(c2ccc([N+](=O)[O-])c3cnccc23)CC1)c1ccccc1 (stereo not given),x,x,-5%,x
COC(=O)c1cc(-c2ccco2)nc2ccccc12,x,x,14µM*,x
Oc1ccccc1C(=S)N1CCCCCC1,u,20%,u,-4%
COc1ccc(NC(=O)Cn2cnc3ccc(S(=O)(=O)N4CCC(C)CC4)cc3c2=O)cc1Cl,x,x,-11%,u
Cc1nn(CCC(=O)Nc2ccccc2Br)c(=O)c2nn(-c3ccccc3)c(C)c12,x,x,-11%,10%
O=C(Oc1c(Cl)cc(Cl)c2cccnc12)c1cccs1,-2%,13%,u,5%
O=C(Cn1c(=O)c(C(F)(F)F)nc2ccccc21)N1CCN(c2ccccc2F)CC1,x,x,-15%,x
Cc1ccc(-c2csc(N3CCN(c4cc5c(cc4Cl)nc(-c4ccncc4)n5CCN4CCCCC4)CC3)n2)cc1,u,56µM*,u,-25%
